The results in this text go back to PubChem BioAssay (EPA / NIEHS).

Molecules are shown by their SMILES. Calls of active or inactive are those of the source. Rule for the calls: active = hit-call score of the fitted dose curve at least 0.9, where 1 is the maximum; inactive = score below 0.9.

One may read the AC50 as the concentration at which the activity in the assay is half-maximal.

The nature of the test: ATG_PPRE_CIS: Attagene CIS-FACTORIAL HepG2 Assay for human Peroxisome Proliferator-activated Response Element (PPRE) (AID 2282958). The note with it: HepG2 PPRE cis-element reporter, Attagene transcription factor profiling; actives raise or lower the signal. The procedure: ATG_CIS is a cell-based, multiplexed-readout assay that uses HepG2, a human liver cell line, with measurements taken at 24 hours after chemical dosing in a 24-well plate.ATG_PPRE_CIS is one of 52 assay component(s) measured or calculated from the ATG_CIS assay. It is designed to make measurements of mRNA induction, a form of inducible reporter, as detected with fluorescence intensity signals by Reverse transcription polymerase chain reaction (RT-PCR) and Capillary electrophoresis technology.Data from the assay component ATG_PPRE_CIS was analyzed into 1 assay endpoint. This assay endpoint, ATG_PPRE_CIS, was analyzed with bidirectional fitting relative to DMSO as the negative control and baseline of activity. Using a type of inducible reporter, measures of mRNA for gain or loss-of-signal activity can be used to understand the reporter gene at the transcription factor-level as they relate to the gene PPARA and PPARD and PPARG. Furthermore, this assay endpoint can be referred to as a primary readout, because this assay has produced multiple assay endpoints where this one serves a reporter gene function. To generalize the intended target to other relatable targets, this assay endpoint is annotated to the nuclear receptor intended target family, where the subfamily is non-steroidal.
Human liver HepG2 cells are transiently transfected with multiple reporter transcription units (MRTUs) in 6-well plates using FuGene 6 reagent (Roche; 3 ml FuGene/1 mg DNA). The MRTU constructs are regulated by a cis-regulating element (promoter). […] A major difference between the CIS and TRANS system is that in CIS activities of endogenous TFs are measured, whereas the TRANS assay evaluates changes in activities of exogenous, chimeric NR-Gal4 proteins. […] At the end of 24 hour incubation, total RNA was isolated using TriZol reagent (Invitrogen). The isolated RNA is then reverse-transcribed using oligo(dT) primer and Mo-MLV reverse transcriptase (Invitrogen) with DNAse I (Ambion) treatment for 30 min. The one-tenth of the produced cDNA was amplified by PCR using Taq DNA polymerase (Invitrogen) and two reporter sequence-specific primers. The PCR products were fluorescently labeled by primer extension with 6-arboxyfluorescein (6-FAM) 5'-labeled reporter sequence-specific primer (2 min at 95 C, 20 s at 68 C and 10 min at 72 C) and these products were digested with 5U of HpaI (New England Biolabs) for 2h at 37 C. The fragments were purified using Qiaquick PCR columns (Qiagen), analyzed on an ABI 3130xL genetic analyzer (Applied Biosystems) with peak positions identified by using a set of X-rhodamine (ROX)-labeled MapMarker1000 molecular weight standards (BioVentures). The raw capillary electrophoresis data was processed using Attagraph software (Attagene).
As for `CCCCCCCCSCCO`, the compound was called inactive.
Same read-out and setting: with `CC1(C)COCN1` the entry was “inactive”.
As for `C#CC(C)(O)CC(C)C` (stereo not given), the compound was classed as inactive.
Same read-out and setting: with `Cc1ccc(S(N)(=O)=O)cc1` the entry was “inactive”; with `CC=CC=CCOC(=O)C(C)C`, “inactive”.
On the same count and under the same terms, with `C=C(C)C(=O)OCC(CC)(COC(=O)C(=C)C)COC(=O)C(=C)C` the entry was “inactive”; with `NCC1CCCC(CN)C1` (stereo not given), “inactive”.
With `CCCC(=O)c1ccccc1`, the call was inactive.
On the same count and under the same terms, with `Cc1ccc2c(c1)C(=O)OC2=O` the entry was “inactive”.
Same read-out and setting: the same measure for `O=C(Nc1ccc([N+](=O)[O-])cc1)Nc1ccc([N+](=O)[O-])cc1` (tested in a mixture with another compound): “inactive”.
On the same count and under the same terms, the same measure for `C/C=C(\C)C(=O)OCCc1ccccc1`: “inactive”; for `O=C1NC2NC(=O)NC2N1` (stereo not given): “inactive”.
On to `CC1C2CC(CC2C2CCCC(O)C2)C1(C)C` (stereo not given), for which the outcome was inactive.
The same measure, in the same setting: the same measure for `NC1CCCCC1N` (stereo not given): “inactive”; for `Cc1cc(C)nc(NS(=O)(=O)c2ccc(N)cc2)n1`: “inactive”; for `CCCCC(CC)(CO)CO`: “inactive”.
Regarding `CC(C)(C)C1=CC(=O)C(C(C)(C)C)=CC1=O`, the AC50 is 13.4 µM (active).
With `CCc1cc(C(C)(C)C)c(O)c(C(C)(C)C)c1`, the compound was called inactive.
On the same count and under the same terms, the same measure for `CC1=C(Br)C(=O)C(Br)=C/C1=C(/c1ccccc1S(=O)(=O)O)c1cc(Br)c(O)c(Br)c1C`: “inactive”; for `C=COCCOCCOC=C`: “inactive”.
Same read-out and setting: the same measure for `CC(=O)NCCO`: “inactive”.
The same measure, in the same setting: the same measure for `COC(C)(C)CCO`: “inactive”.
For the compound `CCCCCCC(CO)CCCC` (stereo not given), the outcome was inactive.
For the compound `CCCC(=O)OC(C)(C)Cc1ccccc1`, the AC50 is 178 µM (active).
For `CCCCCCCC(=O)OCCCCCC`, the compound was classed as inactive.
On the same count and under the same terms, with `C=CCCC(=O)/C=C/C1C(C)=CCCC1(C)C` (stereo not given) the entry was “inactive”.
On the same count and under the same terms, with `COC(=O)c1ccc(C)cc1C1=NC(C)(C(C)C)C(=O)N1` (stereo not given) (tested in a mixture with another compound) the entry was “inactive”; with `CSCCC=O`, “inactive”; with `Clc1cc(Cl)c(-c2c(Cl)c(Cl)cc(Cl)c2Cl)cc1Cl`, “inactive”.
As to `O=C1OC(=O)c2c(Br)c(Br)c(Br)c(Br)c21`, the call was inactive.
For the compound `COc1cc(Cl)c(OC)cc1N`, the outcome was inactive.
`CN(C)CCOc1ccc(/C(=C(/CCCl)c2ccccc2)c2ccccc2)cc1`: the compound was called inactive.
The same measure, in the same setting: with `C=C1C[C@]23C[C@@]1(O)CC[C@H]2[C@@]12C=C[C@H](O)[C@@](C)(C(=O)O1)[C@H]2[C@@H]3C(=O)O` the entry was “inactive”.
Regarding `CN(C)C(=S)SC(=S)N(C)C`, the AC50 was 46.2 µM (active).
For the compound `CCCCCCOC(=O)CCC`, the compound was classed as inactive.
On to `O=C(CC(=O)c1ccccc1)c1ccccc1`, for which the AC50 was 3.67 µM (active).
On to `CCOC(=O)CCc1ccccc1`, for which the result was inactive.
As for `CCCC(O)C(O)CO` (stereo not given), the call was inactive.
Still for that read-out and setting: the same measure for `CS(=O)(=O)c1ccc(C2=C(c3ccccc3)C(=O)OC2)cc1`: “inactive”; for `CC1(C)CCC[C@]2(C)[C@H]3CCO[C@]3(C)CC[C@@H]12`: “inactive”.
